Test results: PubChem BioAssay (EPA / NIEHS)
“And” between values parts separate entries of the source, which are not always exact repeats. Identical values can stand only once. Inconclusive results are not listed. Where a structure was tested more than once in an assay, its records may differ in their call. The source made the active and inactive calls. How the source made its calls, unless noted: active means hit-call score of the fitted dose curve at least 0.9, where 1 is the maximum; inactive means score below 0.9.

Key:
[1] = target: Paired box protein Pax-6 (Homo sapiens) (UniProt P26367); test: ATG_Pax6_CIS: Attagene CIS-FACTORIAL HepG2 Assay for human Paired Box 6 (PAX6) (AID 2282956); details: HepG2 CIS-FACTORIAL PAX6 reporter transcription, RNA readout; actives raise or lower the signal
Outline: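 Fluorescent RT-PCR products separated by capillary electrophoresis report PAX6-linked promoter mRNA in HepG2 cells 24 h post-dose. Curves fitted bidirectionally, DMSO as negative control.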

[2] = ATG_PXRE_CIS: Attagene CIS-FACTORIAL HepG2 Assay for human Pregnane X Receptor Element (PXRE) (AID 2282957); details: HepG2 Attagene CIS-FACTORIAL PXRE reporter, mRNA; actives raise or lower the signal
Outline: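 Reporter transcripts under endogenous PXR-responsive cis-regulation quantified from total RNA of transfected HepG2 cells 24 h post-dosing, via RT-PCR with fluorescent primer extension and capillary electrophoresis. Gain or loss of signal fitted against DMSO baseline.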

[3] = ATG_RORE_CIS: Attagene CIS-FACTORIAL HepG2 Assay for human RAR-related Orphan Receptor Element (RORE) (AID 2282959); details: HepG2 Attagene cis-factorial RORE reporter, mRNA; actives raise or lower the signal
Outline: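 Readout: fluorescent reporter mRNA by RT-PCR plus capillary electrophoresis, 24 h after dosing transfected HepG2 cells. Endogenous transcription factor activity on a cis promoter element is measured. Gain or loss of signal fitted against DMSO.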

[4] = ATG_Sox_CIS: Attagene CIS-FACTORIAL HepG2 Assay for human SRY-box transcription factor (SOX) (AID 2282960); details: HepG2 Attagene cis-factorial SOX reporter, mRNA; actives raise or lower the signal
Outline: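 Read-out: fluorescent RT-PCR products of SOX1-linked reporter transcripts resolved by capillary electrophoresis, fitted bidirectionally against DMSO. Transiently transfected HepG2 cells, 24 h after chemical exposure, endogenous transcription factor activity.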

[5] = target: Transcription factor Sp1 (Homo sapiens) (UniProt P08047); test: ATG_Sp1_CIS: Attagene CIS-FACTORIAL HepG2 Assay for human Specificity Protein 1 (Sp1) (AID 2282961); details: HepG2 Sp1 cis-reporter transcription, actives raise or lower the signal
Outline: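 Read-out: fluorescence of 6-FAM-labeled, HpaI-digested RT-PCR products separated by capillary electrophoresis. HepG2 cells carried transfected cis-element reporter units and were exposed to chemicals for 24 h; gain or loss of signal fitted relative to DMSO.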

[6] = ATG_SREBP_CIS: Attagene CIS-FACTORIAL HepG2 Assay for human Sterol Regulatory Element Binding (SREBP) (AID 2282962); details: HepG2 Attagene cis-factorial SREBP reporter, mRNA; actives raise or lower the signal
Outline: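 Endogenous factor activity is measured in HepG2 through multiplexed reporter units under cis-element control. Following a 24 h incubation, reporter transcripts are reverse-transcribed, PCR-amplified and sized by capillary electrophoresis; activity is fitted in both directions relative to DMSO.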

[7] = target: Signal transducer and activator of transcription 3 (Homo sapiens) (UniProt P40763); test: ATG_STAT3_CIS: Attagene CIS-FACTORIAL HepG2 Assay for human Signal Transducer and Activator of Transcription 3 (STAT3) (AID 2282963); details: HepG2, Attagene cis-factorial STAT3 reporter transcription; actives raise or lower the signal
Outline: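 Readout is reporter transcript quantified by RT-PCR and capillary electrophoresis, with 6-FAM primer extension and HpaI digestion. Total RNA is taken 24 h after dosing transiently transfected HepG2 carrying cis-regulated reporter units. Bidirectional fit against DMSO.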

[8] = ATG_TAL_CIS: Attagene CIS-FACTORIAL HepG2 Assay for human TAL Basal Promoter (AID 2282966); details: HepG2 Attagene cis-factorial TAL promoter reporter; actives raise or lower the signal;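 further: background control endpoint measuring basal TAL promoter reporter mRNA not a specific factor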
Outline: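 Background-control endpoint: basal TAL promoter reporter transcripts in transiently transfected HepG2, measured 24 h after dosing. Read-out by RT-PCR with fluorescent primer extension and capillary electrophoresis; gain or loss of signal fitted relative to DMSO.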

[9] = ATG_TGFb_CIS: Attagene CIS-FACTORIAL HepG2 Assay for human Transforming Growth Factor (TGF) (AID 2282967); details: HepG2 Attagene CIS TGFb reporter, mRNA transcription; actives raise or lower the signal
Outline: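 Transcript-level reporter readout: HepG2 transfectants, 24 h exposure, RNA to cDNA, reporter-specific PCR, fluorescent primer extension, capillary sizing against ROX standards. Gain- or loss-of-signal relative to DMSO.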

[10] = ATG_VDRE_CIS: Attagene CIS-FACTORIAL HepG2 Assay for human Vitamin D Receptor Element (VDRE) (AID 2282968); details: HepG2 VDRE cis-reporter transcription, actives raise or lower the signal
Outline: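 Readout is VDRE-driven reporter mRNA reflecting endogenous factor activity in human HepG2 cells, sampled 24 h post-dose. Quantification used labelled RT-PCR products separated by capillary electrophoresis; bidirectional analysis relative to DMSO.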

[11] = target: Steroid hormone receptor ERR1 (Homo sapiens) (UniProt P11474); test: ATG_ERRa_TRANS: Attagene TRANS-FACTORIAL HepG2 Assay for human Estrogen-Related Receptor alpha (ERRa) (AID 2282971; active means hit-call score of the fitted dose curve at least 0.9, where 1 is the maximum); details: HepG2 Attagene TRANS reporter, ERRa transactivation
Outline: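 Reporter transcripts from ERRa-Gal4 chimera activity measured in transiently transfected human HepG2 cells 24 hours after dosing, using RT-PCR with 6-FAM primer extension, HpaI digestion and capillary electrophoresis; DMSO is baseline.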

[12] = target: X-box-binding protein 1 (Homo sapiens) (UniProt P17861); test: ATG_Xbp1_CIS: Attagene CIS-FACTORIAL HepG2 Assay for human X-box Binding Protein 1 (XBP1) (AID 2282972); details: HepG2 XBP1 cis-element reporter, Attagene multiplex; actives raise or lower the signal
Outline: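 Multiplexed cis-reporter readout in transfected HepG2 liver cells. Exposure lasted 24 hours. Activity in either direction was fitted against DMSO as negative control and baseline.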

[13] = ATG_M_19_TRANS: Attagene TRANS-FACTORIAL HepG2 Assay for M19 Transcription Factor (Internal Marker) (AID 2282974; active means hit-call score of the fitted dose curve at least 0.9, where 1 is the maximum); details: HepG2 Attagene TRANS-FACTORIAL M19 internal marker reporter
Outline: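 24 h chemical exposure of transiently transfected HepG2 (MRTU library). RNA → oligo(dT) RT → PCR → 6-FAM labelling → HpaI cut → CE fluorescence. Positive-direction fit vs DMSO baseline; background internal-marker readout.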

[14] = ATG_TA_CIS: Attagene CIS-FACTORIAL HepG2 Assay for human TA Basal Promoter (AID 2282964); details: HepG2 Attagene CIS-factorial TA basal promoter reporter; actives raise or lower the signal
Outline: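 Multiplexed mRNA reporter assay, HepG2, 24 h. Reporter cDNA amplified, 6-FAM primer-extended, HpaI-cut, CE-sized; DMSO = negative control and baseline.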

[15] = ATG_TCF_b_cat_CIS: Attagene CIS-FACTORIAL HepG2 Assay for human T-Cell-Factor with beta-catenin (TCF/b-cat) (AID 2282965); details: HepG2 TCF/beta-catenin cis-reporter transcription, actives raise or lower the signal
Outline: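 Endogenous transcription factor activity is captured through cis-promoter reporter constructs transiently introduced into human HepG2 liver cells. Induced reporter mRNA is measured after 24 h and fitted bidirectionally relative to DMSO.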

[16] = ATG_PPRE_CIS: Attagene CIS-FACTORIAL HepG2 Assay for human Peroxisome Proliferator-activated Response Element (PPRE) (AID 2282958); details: HepG2 PPRE cis-element reporter, Attagene transcription factor profiling; actives raise or lower the signal
Outline: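 Read-out: fluorescent reporter mRNA fragments resolved by capillary electrophoresis after RT-PCR. HepG2 cells carried transiently transfected PPRE-driven cis reporter constructs and were dosed for 24 h; gain or loss of signal fitted relative to DMSO.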

[17] = ATG_GAL4_TRANS: Attagene TRANS-FACTORIAL HepG2 Assay for GAL4 (Internal Marker) (AID 2282976; active means hit-call score of the fitted dose curve at least 0.9, where 1 is the maximum); details: HepG2 Attagene TRANS GAL4 internal marker reporter
Outline: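 In transfected human HepG2 liver cells dosed 24 h, GAL4 reporter mRNA serves as a baseline marker. Detection by RT-PCR with fluorescent capillary electrophoresis, activity fitted upward relative to DMSO.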

[18] = target: Estrogen receptor (Homo sapiens) (UniProt P03372); test: ATG_ERa_TRANS: Attagene TRANS-FACTORIAL HepG2 Assay for human Estrogen Receptor alpha (ERa) (AID 2282970; active means hit-call score of the fitted dose curve at least 0.9, where 1 is the maximum); details: HepG2 Attagene TRANS ERa GAL4 reporter, mRNA
Outline: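 Reporter transcripts were measured 24 h after dosing by RT-PCR with fluorescent primer extension and capillary electrophoresis. The system is transiently transfected HepG2 expressing exogenous NR-Gal4 chimeras driving GAL4-UAS reporters; DMSO is the baseline.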

Measured: AC50

Sequence of X-box-binding protein 1 (Homo sapiens) (P17861 whole entry, looked up): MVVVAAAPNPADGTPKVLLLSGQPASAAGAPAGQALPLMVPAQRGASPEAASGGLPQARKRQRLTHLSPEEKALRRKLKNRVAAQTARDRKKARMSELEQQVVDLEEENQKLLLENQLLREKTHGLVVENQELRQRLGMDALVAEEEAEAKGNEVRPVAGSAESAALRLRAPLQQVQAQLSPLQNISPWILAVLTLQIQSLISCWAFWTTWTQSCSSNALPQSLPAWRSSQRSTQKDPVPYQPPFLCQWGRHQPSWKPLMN
Sequence of Signal transducer and activator of transcription 3 (Homo sapiens) (P40763 whole entry, looked up): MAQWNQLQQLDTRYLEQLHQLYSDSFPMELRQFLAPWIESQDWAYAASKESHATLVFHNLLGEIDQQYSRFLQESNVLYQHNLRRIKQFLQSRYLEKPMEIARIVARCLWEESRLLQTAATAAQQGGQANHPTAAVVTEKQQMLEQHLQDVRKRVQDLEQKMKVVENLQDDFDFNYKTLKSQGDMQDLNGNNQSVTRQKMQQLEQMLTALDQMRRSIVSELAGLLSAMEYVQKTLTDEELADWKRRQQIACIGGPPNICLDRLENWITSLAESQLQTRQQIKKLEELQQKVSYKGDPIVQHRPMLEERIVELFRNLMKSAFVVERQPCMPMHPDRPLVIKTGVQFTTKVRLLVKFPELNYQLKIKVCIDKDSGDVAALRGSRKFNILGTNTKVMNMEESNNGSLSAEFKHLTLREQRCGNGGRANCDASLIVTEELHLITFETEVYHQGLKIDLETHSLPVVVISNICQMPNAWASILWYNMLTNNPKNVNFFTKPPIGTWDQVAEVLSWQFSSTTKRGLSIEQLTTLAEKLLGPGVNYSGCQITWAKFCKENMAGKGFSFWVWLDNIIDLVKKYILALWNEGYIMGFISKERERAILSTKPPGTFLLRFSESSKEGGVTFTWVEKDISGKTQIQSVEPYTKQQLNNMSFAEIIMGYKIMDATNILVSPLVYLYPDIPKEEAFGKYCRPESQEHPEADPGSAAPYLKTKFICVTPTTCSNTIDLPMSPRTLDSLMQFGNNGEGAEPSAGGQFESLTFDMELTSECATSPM
Sequence of Steroid hormone receptor ERR1 (Homo sapiens) (P11474 whole entry, looked up, the tested form may be a part): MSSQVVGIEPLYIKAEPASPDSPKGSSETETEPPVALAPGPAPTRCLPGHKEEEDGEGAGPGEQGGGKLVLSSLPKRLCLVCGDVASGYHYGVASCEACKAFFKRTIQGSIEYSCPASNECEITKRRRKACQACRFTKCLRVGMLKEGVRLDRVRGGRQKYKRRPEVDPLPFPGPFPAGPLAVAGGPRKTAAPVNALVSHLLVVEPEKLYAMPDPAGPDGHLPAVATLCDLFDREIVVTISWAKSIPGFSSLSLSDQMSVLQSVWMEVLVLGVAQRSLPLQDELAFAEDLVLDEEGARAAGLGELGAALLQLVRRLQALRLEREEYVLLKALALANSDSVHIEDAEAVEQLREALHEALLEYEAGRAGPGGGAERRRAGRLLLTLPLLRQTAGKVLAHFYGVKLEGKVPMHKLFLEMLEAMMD
Sequence of Transcription factor Sp1 (Homo sapiens) (P08047 whole entry, looked up): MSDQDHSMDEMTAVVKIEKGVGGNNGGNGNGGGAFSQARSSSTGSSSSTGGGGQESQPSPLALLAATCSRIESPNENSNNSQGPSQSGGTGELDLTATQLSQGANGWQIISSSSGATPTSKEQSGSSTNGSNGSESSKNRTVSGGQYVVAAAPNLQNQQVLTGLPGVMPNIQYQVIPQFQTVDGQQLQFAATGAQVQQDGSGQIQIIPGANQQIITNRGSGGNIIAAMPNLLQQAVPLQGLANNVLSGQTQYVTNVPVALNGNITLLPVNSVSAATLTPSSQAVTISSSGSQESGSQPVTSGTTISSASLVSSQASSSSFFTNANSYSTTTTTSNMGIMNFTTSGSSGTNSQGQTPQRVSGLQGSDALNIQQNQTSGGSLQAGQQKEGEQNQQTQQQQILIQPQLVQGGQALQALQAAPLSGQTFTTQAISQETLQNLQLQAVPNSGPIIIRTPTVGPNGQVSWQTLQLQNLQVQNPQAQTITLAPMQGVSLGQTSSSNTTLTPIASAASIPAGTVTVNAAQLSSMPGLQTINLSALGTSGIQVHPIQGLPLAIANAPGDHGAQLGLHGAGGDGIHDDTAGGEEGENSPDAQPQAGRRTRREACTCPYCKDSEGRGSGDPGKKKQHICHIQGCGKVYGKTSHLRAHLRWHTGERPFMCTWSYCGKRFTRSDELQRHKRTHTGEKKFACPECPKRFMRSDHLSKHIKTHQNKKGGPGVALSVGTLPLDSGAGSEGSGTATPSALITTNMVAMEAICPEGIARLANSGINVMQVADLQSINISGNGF
Sequence of Paired box protein Pax-6 (Homo sapiens) (P26367 whole entry, looked up): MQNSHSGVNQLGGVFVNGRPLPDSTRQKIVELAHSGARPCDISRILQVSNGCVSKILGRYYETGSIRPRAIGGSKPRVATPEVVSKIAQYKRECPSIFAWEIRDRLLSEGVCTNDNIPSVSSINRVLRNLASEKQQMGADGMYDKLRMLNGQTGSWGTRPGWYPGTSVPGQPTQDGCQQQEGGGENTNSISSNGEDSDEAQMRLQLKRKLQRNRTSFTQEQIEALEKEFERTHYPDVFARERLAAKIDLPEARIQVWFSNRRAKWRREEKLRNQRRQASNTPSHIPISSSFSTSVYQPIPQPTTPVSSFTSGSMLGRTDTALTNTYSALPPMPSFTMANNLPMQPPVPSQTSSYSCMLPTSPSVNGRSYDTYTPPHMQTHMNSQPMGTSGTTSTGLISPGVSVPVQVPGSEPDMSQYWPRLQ
Sequence of Estrogen receptor (Homo sapiens) (P03372 whole entry, looked up, the tested form may be a part): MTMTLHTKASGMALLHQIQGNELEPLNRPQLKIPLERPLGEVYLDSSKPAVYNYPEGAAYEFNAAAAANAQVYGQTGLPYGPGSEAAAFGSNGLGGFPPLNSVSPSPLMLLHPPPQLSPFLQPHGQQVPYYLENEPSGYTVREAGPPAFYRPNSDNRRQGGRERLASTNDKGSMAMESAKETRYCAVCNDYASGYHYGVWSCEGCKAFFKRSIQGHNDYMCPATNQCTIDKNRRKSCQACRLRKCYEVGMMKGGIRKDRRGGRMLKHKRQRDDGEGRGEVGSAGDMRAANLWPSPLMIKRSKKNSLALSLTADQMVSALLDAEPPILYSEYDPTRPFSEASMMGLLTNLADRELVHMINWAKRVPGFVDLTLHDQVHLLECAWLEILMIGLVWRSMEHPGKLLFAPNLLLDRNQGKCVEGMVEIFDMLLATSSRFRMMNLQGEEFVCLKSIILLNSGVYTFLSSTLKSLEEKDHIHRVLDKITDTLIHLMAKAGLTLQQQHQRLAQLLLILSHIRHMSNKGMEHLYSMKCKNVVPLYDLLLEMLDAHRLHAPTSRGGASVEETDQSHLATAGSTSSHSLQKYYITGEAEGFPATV

O=C(O)CS
not listed: [14] | [15] | [16] | [17] | [18]
inactive: all other assays above

CC(C)(CO)CO
not listed: [1] | [10] | [12] | [16] | [17] | [18]
inactive: all other assays above

CC1(C)CC(=O)CC(C)(C)N1
active: [2] 36.2 µM
not listed: [1] | [9] | [11] | [13] | [18]
inactive: all other assays above

C=CC(=O)OCC(CO)(COC(=O)C=C)COC(=O)C=C
active: [16] 117 µM | [15] 5.46 µM | [9] 54.2 µM | [10] 0.708 µM
not listed: [1] | [13] | [14] | [18]
inactive: all other assays above

CC1=CC[C@@H]2C[C@H]1C2(C)C
not listed: [1] | [11] | [13] | [17] | [18]
inactive: all other assays above

CC/C(=C(\c1ccccc1)c1ccc(OCCN(C)C)cc1)c1ccccc1
inactive: [1] | [16] | [3] | [4] | [5] | [6] | [7] | [14] | [15] | [8] | [9] | [13] | [17]
active: [6] 5.24 µM and 3.71 µM

CCOc1ccc(NC(C)=O)cc1
not listed: [11] | [16] | [18]
inactive: all other assays above

CC(C)(O)CCc1ccccc1
not listed: [1] | [11] | [13] | [14] | [17] | [18]
inactive: all other assays above

C=CC(=O)OCCCCCC
active: [2] 59.6 µM
not listed: [3] | [10] | [11] | [16] | [18]
inactive: all other assays above

C/C=C(\C)C(=O)OC/C=C(\C)CCC=C(C)C
active: [6] 61.3 µM
not listed: [5] | [11] | [13] | [16] | [17] | [18]
inactive: all other assays above

C1=COCCC1
not listed: [1] | [11] | [17] | [18]
inactive: all other assays above

[Cu+]
not listed: [3] | [10] | [11] | [16] | [17]
inactive: all other assays above
